Screen size: about 370,000 compounds; about 3,000 (0.81%) were called active. Many of the other results were omitted from the sample, so actives are more common in it than they were. Values without a mark were called inactive.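 The calls were made as follows: active = activity above about 14% (limit read from the data; passing the limit was not always enough); inactive = the rest.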 Where a SMILES comes first, the peptide text is derived from it. Side-chain parts run from the residue outwards. [ ]: non-standard residue; d: D form. The star is where a group is joined. X1 = CCC(C)C(N)C1=NC(C(=O)*)CS1; Orn = NCCC[CH](N)C(=O)O

The text below walks through data of PubChem BioAssay AID1259318 (Sanford-Burnham Center for Chemical Genomics, 2017).

Chain of Nuclear receptor subfamily 1 group D member 1 (Homo sapiens) (P20393 whole entry, looked up): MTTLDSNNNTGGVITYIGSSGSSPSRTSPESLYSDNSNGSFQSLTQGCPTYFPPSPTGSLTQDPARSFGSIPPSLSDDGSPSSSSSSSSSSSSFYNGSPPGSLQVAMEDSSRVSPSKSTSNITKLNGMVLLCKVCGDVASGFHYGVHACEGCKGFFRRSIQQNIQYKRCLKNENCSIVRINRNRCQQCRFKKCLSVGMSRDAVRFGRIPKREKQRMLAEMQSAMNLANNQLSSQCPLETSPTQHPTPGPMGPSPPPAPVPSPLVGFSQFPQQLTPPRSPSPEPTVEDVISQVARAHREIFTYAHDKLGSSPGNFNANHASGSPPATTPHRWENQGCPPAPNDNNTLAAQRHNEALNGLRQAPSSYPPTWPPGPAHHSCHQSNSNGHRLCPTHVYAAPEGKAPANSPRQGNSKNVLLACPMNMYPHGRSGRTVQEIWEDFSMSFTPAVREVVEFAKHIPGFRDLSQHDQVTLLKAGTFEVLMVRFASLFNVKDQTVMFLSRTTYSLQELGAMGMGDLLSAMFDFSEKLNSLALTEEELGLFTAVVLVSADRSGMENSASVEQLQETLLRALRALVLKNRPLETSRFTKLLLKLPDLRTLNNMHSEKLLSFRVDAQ

The assay addresses Nuclear receptor subfamily 1 group D member 1 (Homo sapiens) (UniProt P20393). Put plainly: Rev-erbα–DNA interaction modulation – biochemical, FITC-DNA, fluorescence polarization, uHTS, primary screen (AID 1259318).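 Also: 0% = DMSO wells with 35 nM protein and 100% = DMSO wells with 750 nM protein.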 To be noted: Rev-erbα–FITC-DNA binding, 90 min, at 10 µM, stronger effect = higher value.
Take `Cc1cc(C(=O)OCC(=O)Nc2ccc(F)c(F)c2)c(C)o1`: the activity was 4.64%.

On to `COc1ccc(CCNC(=O)CCC(=O)NC2CCCCC2)cc1OC`, for which the activity was -2.47%. Regarding `COc1ccc(-c2csc(NC(=O)c3ccc(N4C(=O)CCC4=O)cc3)n2)cc1OC`, the activity is 19.3% (active). To `COc1cc(OC)c(N2CC(C(=O)Nc3cc(Cl)ccc3N3CCOCC3)CC2=O)cc1Cl` (stereo not given) belongs 15.7% (active). The value for `C=CCN(Cc1ccc2c(c1)OCO2)C(C#CC1CC1)C(C)(C)C` (stereo not given) was 0.61%; that for `CCn1c(SCC(=O)N(C)C2CCS(=O)(=O)C2)nnc1-c1cccs1` (stereo not given) was 1.18%. For the compound `CSc1ncnc2c1ncn2CC(=O)C1CCC2C3CCC4=CC(=O)CCC4(C)C3CCC12C` (stereo not given), the activity is -3.58%.

Regarding `COC(=O)CN1C(=O)C(C)(C)Oc2ccc(C(=O)Nc3cccc(OC)c3)cc21`, the activity is 6.32%. Consider `C[C@H]1O[C@@H](O[C@H]2[C@@H](O)C[C@H](O[C@H]3[C@@H](O)C[C@H](O[C@H]4CC[C@]5(C)C6C[C@@H](O)[C@]7(C)[C@@H](C8=CC(=O)OC8)CC[C@]7(O)C6CC[C@@H]5C4)O[C@@H]3C)O[C@@H]2C)C[C@H](O)[C@@H]1O` (stereo not given in full), for which the activity was 2.73%. The value for `O=C(CNC(=O)c1ccc(Cl)cc1Cl)NCC(=O)Nc1ccccc1N1CCOCC1` was -3.17%; that for `O=C(COC(=O)c1cc([N+](=O)[O-])ccc1NCc1ccccc1)NC1CCCCC1` was -4.56%. Take `COc1ccc(-c2nnc3n2CCCCC3)cc1`: the activity was -6.25%. The value for `CCOC(=O)c1c(NC(=O)CCCN2CCOCC2)sc2c1CC(C)(C)OC2` was 2.68%; that for `O=c1ccc2c(-c3ccccc3S(=O)(=O)O)c3ccc(O)c(O)c3oc-2c1O` was -56.3%; that for `Cc1cc(/C=C(/C#N)C(=O)Nc2ccc(Cl)cc2)c(C)n1-c1cccnc1` was 23.3% (active). To `Cc1nn2c(NCCN(C)C)c3c(nc2c1-c1ccccc1)CCC3` belongs -0.8%; to `Cc1ccccc1N1CCN(S(=O)(=O)c2ccc3ccccc3c2)CC1`, 3.07%; to `COc1cc(C(=O)OCc2cc(=O)n3ccsc3n2)ccc1OC(C)C`, -8.61%. Take `CC(C)(C)OC(=O)C[C@@H]1C/C=C\C[C@H](CC(=O)N[C@@H](CO)Cc2ccccc2)C(=O)N[C@H](Cc2ccccc2)COC1=O`: the activity was -3.46%. In the case of `CS(=O)(=O)Nc1cccc(C2=NN(C(=O)c3cccc(F)c3)C(c3cccs3)C2)c1` (stereo not given), the activity is 1.7%. To `CCOc1ccc(-n2c(SCC(=O)Nc3cc(C)c(NC(=O)c4ccccc4)cc3OC)nnc2-c2cccc(Cl)c2)cc1` belongs -3.54%. For the compound `CCc1c(C)nc2c(-c3ccccc3)c(C)nn2c1Nc1ccc(NC(C)=O)cc1`, the activity is -3.83%. To `COCc1cc(C)nc(Nc2cc(C)ccc2C)c1C#N` belongs 1.3%; to `CC(C)OCCCNC(=O)CN1C(=O)/C(=C/c2ccccc2F)Oc2ccccc21`, 25% (active). With `CC(C)C(C)NC(=O)COc1ncnc2ccccc12` (stereo not given), the activity was 1.73%.

Take `COc1ccc(-c2c(C#Cc3ccsc3)c3cc(-c4ccc(CN5CCOCC5)cc4)ccc3n2C)cc1`: the activity is 3.65%.

As for `O=C(CSc1ncnc2c1oc1ccccc12)NC1CCCC1`, the activity was -1.38%. Take `COc1ccc(-n2ncc3c(N4CCc5ccccc54)ncnc32)cc1`: the activity is 56.3% (active). To `COc1ccccc1C(=O)Nc1ccnn1C1CCN(Cc2cnn(C)c2)CC1` belongs 4.21%; to `Cc1noc(C)c1CCC(=O)O`, 4.26%; to `COC(=O)[C@]1(C)N[C@H](CN(C)C(=O)c2ccc(C(C)(C)C)cc2)[C@@H]2C(=O)N(C)C(=O)[C@@H]21`, -0.45%.

Take `COc1cc2cc(CN(CCN3CCCC3)C(=O)Nc3ccccc3Cl)c(=O)[nH]c2cc1OC`: the activity is 1.22%. To `COc1cc(Cl)c(C)cc1NC(=O)COC(=O)c1cc(SC)ccc1Cl` belongs 35.7% (active).

With `CCC(C)[C@H]1O[C@]2(CC[C@@H]1C)C[C@@H]1C[C@@H](C/C=C(\C)[C@@H](O[C@@H]3C[C@H](OC)[C@H](O[C@H]4C[C@H](OC)[C@@H](O)[C@H](C)O4)[C@H](C)O3)[C@@H](C)/C=C/C=C3\CO[C@@H]4[C@H](O)C(C)=C[C@@H](C(=O)O1)[C@]34O)O2` (stereo not given in full), the activity was 6.63%. The value for `COC(=O)C(C)Sc1ccc2nnc(-c3cccc(F)c3)n2n1` (stereo not given) was 1.26%; that for `Cc1ccc2nc(C)c3c(c2c1)N(c1ccccc1)CC3` was 8.49%. With `c1cncc(CNc2ccnc(-c3ccc4c(c3)OCO4)n2)c1`, the activity is 3.58%. The value for `COC(=O)c1cccc(Cn2ccc3ccc(-c4ccc5ccn(C(=O)C6CCCCC6)c5c4)cc32)c1` was 33.7% (active). To `CCCOc1cc(C)c(S(=O)(=O)n2nnc3ccccc32)cc1C` belongs -0.13%; to `CN(C(=O)CSc1nnc(-c2ccc(C(C)(C)C)cc2)n1C)C1CCS(=O)(=O)C1` (stereo not given), -0.03%. For `CCCCN1CCN(C(=O)c2ccc3c(c2)NC(=O)C(C)(C)O3)CC1`, the activity was -3.01%. To `CCC(C)C(N)C1=NC(C(=O)NC(CC(C)C)C(=O)NC(CCC(=O)O)C(=O)NC(C(=O)NCCCCC2NC(=O)C(CC(N)=O)NC(=O)C(CC(=O)O)NC(=O)C(Cc3cnc[nH]3)NC(=O)C(Cc3ccccc3)NC(=O)C(C(C)CC)NC(=O)C(CCCN)NC2=O)C(C)CC)CS1` (stereo not drawn) (cyclo(DNK([Ile-Glu-Leu-X1])[Orn]IFH); configuration not given here) belongs -1.28%.

Consider `CCCCN(CCCC)CCNC(=O)CN1C(=O)COc2ccc(S(=O)(=O)N3CCOCC3)cc21`, for which the activity is 2.87%. The value for `N#Cc1c(N)nc2c3c(sc(=N)c2c1N)NC(=O)CC3c1ccccc1Cl` (stereo not given) was 31.7% (active); that for `O=C(CCc1nnc2ccc(NCc3ccccc3Cl)nn12)NCC1CCN(C2CCCC2)C1` (stereo not given) was -21.6%; that for `COC(=O)/C(=C1\Oc2ccc(C(C)(C)C)cc2S1)C(F)(F)F` was 2.88%. The value for `COc1ccc2c(c1)CCC/C2=N\OC(=O)c1ccccc1F` was -4.23%; that for `COc1ccc(-c2csc3ncnc(N4CCN(S(=O)(=O)c5ccccc5C#N)CC4)c23)cc1` was 28.3% (active); that for `CCCCCC1CC(COc2ccccc2)OC1=O` (stereo not given) was 3.77%.

As to `N#Cc1ccc(C(=O)OCC(=O)NC(=O)NC2CCCCC2)cc1`, the activity is -4.11%. As to `COc1ccc(Cn2ccc3ccc(-c4ccc5ccn(Cc6ccccc6C)c5c4)cc32)cc1`, the activity is 0.1%. To `CN1C(=O)c2ccc(NC(=O)c3c(F)c(F)c(F)c(F)c3F)cc2C1=O` belongs -2.78%; to `O=C(COC(=O)c1ccccc1SCC(=O)NC1CCCCC1)NC1CCCCC1`, 70.3% (active).

For `Cc1ccc(CNC(=O)CC(NC(=O)c2ccccc2)c2ccccc2)cc1` (stereo not given), the activity was -3.7%. To `C[n+]1ccc(/C=C/c2c[nH]c3ccccc23)cc1` belongs 169% (active).
